DT40 TDP1 no CPT = qHTS for Inhibitors of human tyrosyl-DNA phosphodiesterase 1 (TDP1): qHTS in cells in absence of CPT | DT40 Tdp1-/- hTDP1 cells, no CPT, ATP luminescence, 48 h | Potency, µM (titrated, usually from 46.2 µM), for inactives: top-dose activity change, negative = growth inhibition, usual class: inhibitors | hit rate 15% among 420,000 | AID 686978, 2013; also: % is scaled to controls: 0 for no effect and ±100 for the full control effect; nearly all actives have a fitted effect of over 55% in size
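A cellular qHTS used chicken DT40 cells lacking endogenous Tdp1 but carrying stably transfected human TDP1. Compounds were applied without camptothecin, and cell growth kinetics were judged by ATP-dependent luminescence after ≥48 hr.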
ClpP mod = qHTS Assay for Activators of ClpP | purified B. subtilis ClpP, FRET peptide cleavage, 20 min | hit rate 1.9% among 340,000 | Potency, µM (top dose mostly 57.5 µM), without a hit: at the top dose activity change, negative = active; active = well fitted falling curve with a large enough effect; inconclusive = small, poorly fitted or top-dose-only effect; inactive = no such curve, though single readings can be large or run the other way; also: the source files actives as falling curves though it sought activators and does not explain the sign; nearly all actives have a fitted effect of over 65% in size
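Purified B. subtilis ClpP, 10 microg/mL final in Tris/HCl pH8 with KCl, BSA, glycerol and Tween-20, cleaved an Abz/nitrotyrosine-quenched decapeptide. Fluorescence (ex 320, em 430) was read at 0 and 20 min at room temperature. Delta was normalized to 5.8 microM ADEP and DMSO/no-enzyme controls.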
TDP1 block = qHTS Assay for Inhibitors of Tyrosyl-DNA Phosphodiesterase (TDP1); recombinant TDP1, AlphaScreen DNA substrate cleavage; Potency, µM (doses to about 130 µM), for the others: top-dose activity change, negative = inhibition, usual class: inhibitors; Tyrosyl-DNA phosphodiesterase 1 (Homo sapiens), Q9NUW8; AID 485290, 2010; hit rate 0.28% among 350,000; also: % is scaled to controls: 0 for no effect and ±100 for the full control effect; nearly all actives have a fitted effect of over 40% in size
Target sequence (Q9NUW8 whole entry, looked up): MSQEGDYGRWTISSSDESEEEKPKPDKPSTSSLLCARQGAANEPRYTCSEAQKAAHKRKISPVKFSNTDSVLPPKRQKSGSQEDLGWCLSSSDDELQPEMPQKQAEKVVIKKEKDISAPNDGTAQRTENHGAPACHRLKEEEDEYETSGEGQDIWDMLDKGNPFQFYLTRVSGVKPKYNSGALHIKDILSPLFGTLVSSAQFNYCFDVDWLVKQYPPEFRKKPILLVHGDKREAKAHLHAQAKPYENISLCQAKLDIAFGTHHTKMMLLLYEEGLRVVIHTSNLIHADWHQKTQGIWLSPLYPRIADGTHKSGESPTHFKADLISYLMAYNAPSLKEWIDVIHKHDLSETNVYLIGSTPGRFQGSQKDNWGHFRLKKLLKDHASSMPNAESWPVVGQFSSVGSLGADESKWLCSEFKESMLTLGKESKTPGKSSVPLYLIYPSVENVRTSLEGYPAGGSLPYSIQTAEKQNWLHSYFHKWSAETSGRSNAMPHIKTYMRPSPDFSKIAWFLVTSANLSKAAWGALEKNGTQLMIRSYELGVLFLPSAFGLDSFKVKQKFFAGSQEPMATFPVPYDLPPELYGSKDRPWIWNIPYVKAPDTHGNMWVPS
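Tdp1 1 nM final; 15 min RT w/ cpd; substrate 15 nM, 5 min; beads 10 ug/ml, 10 min; AlphaScreen read. Neg ctrl: no enzyme.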
DT40 TDP1 CPT = qHTS for Inhibitors of human tyrosyl-DNA phosphodiesterase 1 (TDP1): qHTS in cells in presence of CPT; chicken DT40 Tdp1-/-;hTDP1 cells + 20 nM CPT, ATP luminescence, 48 h; Potency, µM (highest dose often 46.2 µM), for the others: top-dose activity change, negative = growth inhibition, hits mostly inhibitors; hit rate 12% among 420,000; also: % is scaled to controls: 0 for no effect and ±100 for the full control effect; nearly all actives have a fitted effect of over 55% in size
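Cell growth measured by CellTiter-Glo luminescence after a minimum 48 h, 37 C compound exposure with 20 nM CPT in Tdp1-knockout DT40 cells stably expressing hTDP1, seeded 400/well; qHTS titration format.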
The depositor's hits bear a star; ? = inconclusive; / = no result shown; [ ] = another dose, or the depositor's remark. This is a sample that favours compounds with a hit; in the whole collection about 17% have one here. Unless noted, calls follow the shape of the dose curve; as a rule, active = well fitted curve in the direction sought with a large enough effect; inconclusive = small, poorly fitted or top-dose-only effect, or another doubt; inactive = no such curve, though single readings can be large; an effect the other way counts as inactive or inconclusive. Potency is read from the fitted curve at half-maximal effect.

SMILES	DT40 TDP1 no CPT	ClpP mod	TDP1 block	DT40 TDP1 CPT
COc1ccc2nc(C)cc(N3CCN(c4ccccc4)CC3)c2c1	18.4µM*	/	12.9%	20.6µM*
NCCC[C@@H](CC(=O)N[C@@H]1CCCC[C@H]1C(=O)N[C@H](CC(=O)N[C@@H](CCC(=O)O)CC(=O)O)Cc1c[nH]c2ccccc12)NC(=O)C[C@H](CO)NC(=O)[C@@H]1CCCC[C@H]1N	/	/	4.4%	/
CCOC(=O)c1c(NC(=O)c2ccc(N3C(=O)[C@@H]4[C@H](C3=O)[C@H]3C=C[C@@H]4C3)cc2)sc2c1CCCC2	23.1µM*	?	-5.3%	-85.2%
COc1ccccc1NC(=O)Nc1nc(C(N)CC(C)C)cs1 (centres undefined)	0.259µM*	1.7%	/	2.59µM*
Cc1nn(C)c(Cl)c1NC(=O)OCc1ccc(F)cc1	16.4µM*	-3.0%	-2.0%	?
Cc1ccc2nc(Br)c3c(c2c1)OC(CBr)C3 (centres undefined)	?	-3.1%	/	-21.6%
COc1cccc(NC(=O)c2ccc3c(O)c(S(=O)(=O)c4ccccc4)c(=O)[nH]c3c2)c1	?	-2.1%	2.0%	23.1µM*
O=C(O)C1CCCN1 (centres undefined)	4.4%	/	6.2%	6.9%
CC1CCN(C(=O)COc2cccc3c2CCN(Cc2ccccc2)C3=O)CC1	?	/	0.0%	22.4%
Cc1ccc2oc(-c3cccc(NC(=O)Cc4ccc(Cl)cc4)c3)nc2c1	-6.0%	-5.3%	-3.1%[12.3 µM]	-1.5%
CCOC(=O)c1ccc(NC(=O)CC2Sc3ncnn3C2=O)cc1 (centres undefined)	6.51µM*	-1.1%	/	5.8µM*
NC(=S)N/N=C/c1ccc(-c2cc(Cl)cc(Cl)c2)o1	2.06µM*	27.5%	6.1%	5.8µM*
COC(=O)[C@@]1(Cc2ccc(OC)cc2)[C@H]2c3cc(C(=O)N4CCCC4)n(CCc4ccc(OC)c(Br)c4)c3C[C@H]2CN1C(=O)c1ccccc1	20.6µM*	-3.5%	10.5%	14.6µM*
Cc1ccc(-c2nc3cnccn3c2Nc2ccc(C(C)C)cc2)o1	10µM*	-9.1%	2.6%	?
CCOC(=O)C1=C(NC(=S)NC(=O)c2ccccc2)c2ccccc2CC1(C)CC (centres undefined)	?	-25.8%	6.7%	-93.1%
O=C(CSc1nc2ccccc2c(=O)[nH]1)c1ccc(O)c(O)c1	-13.0%	-1.5%	-6.8%	-25.6%
COc1ccc2c(=O)c3ccccc3oc2c1	?	-20.1%	/	?
Cc1cccc(/N=C/c2ccccn2)n1	4.4%	-21.1%	/	6.4%
Cc1ccc2c(C)nc(N/C(N)=N/S(=O)(=O)c3ccccc3)nc2c1	-21.4%	28.2µM*	-5.0%	-21.2%
COC(=O)[C@@]1(C(C)C)N=C(c2cc(OC)c(OC)c(OC)c2)[C@]2(O1)C(=O)N(C)c1ccccc12	?	-2.9%	/	-22.6%
COC(=O)c1cc(NC(=O)c2ccc(Cn3cc(Cl)cn3)o2)cc(C(=O)OC)c1	-3.8%	-16.9%	4.2%	?
Cn1c(=O)c2c(nc(N3CCc4ccccc4C3)n2C)n(C)c1=O	?	-2.1%	6.0%	?
Cc1ccc(C2(C)NC(=O)N(CC(=O)Nc3cc(S(=O)(=O)N4CCOCC4)ccc3OC(C)C)C2=O)cc1 (centres undefined)	?	-0.5%	/	?
Cc1ccc(NC2=CC(=O)C(=O)c3ccccc32)c(C)c1	18.4µM*	3.0%	-0.2%[56.1 µM]	4.61µM*
COc1cccc(C#Cc2c(C=O)n(C)c3ccccc23)c1	16.4µM*	-27.3%	17.8µM*	16.4µM*
SMILES	DT40 TDP1 no CPT	ClpP mod	TDP1 block	DT40 TDP1 CPT
CCOC(=O)c1[nH]c2c(c1-c1ccccc1)C(=O)CC(c1ccccc1)C2 (centres undefined)	?	-2.7%	-2.6%	-26.5%
Cc1ccc(N(CC(=O)Nc2cc(C)ccc2C)S(=O)(=O)c2c(C)noc2C)cc1	23.1µM*	-1.8%	0.0%	?
COc1ccc(N2CCN(C(=O)c3ccncc3)CC2)cc1	-19.9%	-1.3%	-2.0%	-23.7%
CN(c1ccccc1)S(=O)(=O)c1ccc(NC(=O)c2ccco2)cc1	-22.9%	/	-2.7%	-6.5%
Cc1noc(C)c1S(=O)(=O)N(C)C[C@@H]1OCc2cn(nn2)CCCC(=O)N([C@@H](C)CO)C[C@H]1C	-20.5%	-1.2%	/	-6.9%
Cc1ccccc1OCCCN1C(=O)C(=O)c2cccc(C)c21	1.84µM*	0.9%	14.1%	2.59µM*
COc1cc(C(=O)Nc2ccc(S(=O)(=O)N3CCCCC3C)cc2)cc(OC)c1OC (centres undefined)	?	-1.3%	4.1%	20.6µM*
CN(c1ccccc1)S(=O)(=O)c1cccc(NC(=O)c2ccc(=O)[nH]c2)c1	?	-0.9%	0.1%[56.1 µM]	?
CN(C)c1ccc(-c2nccc(NCc3ccccc3)n2)cc1	16.4µM*	/	8.5%[56.1 µM]	?
CCOc1ccc(NC(=O)C(CC(=O)O)Cc2ccc(C)cc2)cc1 (centres undefined)	1.7%	0.1%	/	26.3%
O=C(NCCc1csc(-c2ccc(F)cc2)n1)c1cccc(F)c1	18.4µM*	-2.3%	3.0%	?
CC[C@@H]1CC=C[C@H]2[C@H]1C(=O)N(Cc1ccccc1)[C@H]2c1ccc(OC)c(Cl)c1	13µM*	-1.1%	-2.4%	18.4µM*
O=C1c2[nH]nc(-c3ccc(Br)cc3)c2C(c2cccc(O)c2)N1c1ccc(Cl)cc1 (centres undefined)	23.1µM*	95.6%	4.7%	?
Oc1c(Cl)cc(Cl)c2cccnc12	8.2µM*	1.9%	13.6%[56.1 µM]	18.4µM*
O=C(CC1CC1)N[C@@H]1CC[C@@H](CCNS(=O)(=O)c2ccc(F)cc2)O[C@@H]1CO	-2.0%	-1.2%	/	18.6%
COC(=O)CCN1CCc2cc(N=Nc3ccc([N+](=O)[O-])cc3)ccc21	-28.2%	-2.8%	/	-8.7%
COc1cc(-c2coc3c(C(=O)NC4CCCCC4)cccc23)ccc1O	?	-1.0%	/	18.4µM*
CCOC(=O)c1c(C)[nH]c(C)c1S(=O)(=O)N(C)CC(=O)NCc1ccc(Cl)cc1	?	-0.2%	3.8%	?
CC(C)CCN1C(Nc2ccccc2)=NC[C@@H]1Cc1ccccc1	16.4µM*	-0.1%	/	?
CC(C)COC(=O)N1C(COCc2ccccc2)CCC=CS1(=O)=O (centres undefined)	/	/	-6.8%	/
CC1(C(=O)NCc2ccc(F)c(F)c2)Cc2c(-c3cccc(C(N)=O)c3)ccnc2O1 (centres undefined)	?	-5.4%	/	?
O=C(Nc1cccc(F)c1)c1cccc2c1C(=O)N(C1CCCCC1)C2	-0.9%	-0.4%	-3.7%	1.5%
